In PubChem BioAssay:
Activity calls are given as the source filed them.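 How the source made its calls, unless noted: active means inhibition of the reporter signal at or above 50%; inactive means inhibition below 50%.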

Legend:
[1] = inhibitors of TNFa-induced NFkB p65 translocation, primary screen, imaging, HUVEC, MLSMR starter and 10KST1 sets (AID 438;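 active means inhibition above 20% together with a positive visual image hit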;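 further: compound added about 3h40 before a 20 min TNFalpha stimulation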;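 on inhibition: signal is the nuclear over cytoplasmic p65 intensity ratio per well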); details: HUVEC TNFa-induced p65 nuclear translocation; cell count: measured here: nuclei count (cytotoxicity indicator), at 2.08 µM; inhibition: at 2 µM, stronger effect = higher value, 0% TNFa-plus-vehicle, 100% no-TNFa wells
[2] = reduction of polyQ htt aggregates in cells – imaging, exon1htt(103Q)mCFP cells, high-content imaging, primary screen (AID 483;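 active means visual image review flags a hit and inhibition of aggregation exceeds 20%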;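 further: compound exposure lasted 3 days before fixation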;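 on nuclei count: percent of the per-plate median nuclei count of sample wells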); details: exon1htt(103Q)mCFP cell line, aggregate imaging, at 2 µM; inhibition of aggregation: stronger effect = higher value; nuclei count: measured here: cell count, toxicity
[3] = endothelial E-selectin expression blockers – imaging, HUVEC, immunofluorescence, MLSMR starter and 10KST1 sets, primary screen (AID 487;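 active means visually confirmed hit in the image check and inhibition above 20%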;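 on inhibition: signal is fraction of cell area covered by stained E-selectin grains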;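 on nuclei count: 100% = median nuclei count of all wells on the same plate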); details: HUVEC TNFalpha-induced E-selectin immunofluorescence imaging, at 2 µM; inhibition: stronger effect = higher value; nuclei count: measured here: cell number, toxicity
[4] = molecular target: Voltage-gated potassium channel subunit beta-2 (Rattus norvegicus) (UniProt P62483); test: inhibitors of rat Kvbeta2 reductase activity – biochemical, NADPH fluorescence, primary screen (AID 622;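 active means fluorescence slope higher than the sample average by over 3 SD, cut at about -0.22 in these data, passing the limit was not always enough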;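 further: slope of raw intensity against log time taken from 70 to 1610 s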); details: recombinant KvBeta, 4-cyanobenzaldehyde reduction, at 10 µM, stronger effect = higher value
Sequence of Voltage-gated potassium channel subunit beta-2 (Rattus norvegicus) (P62483 whole entry, looked up): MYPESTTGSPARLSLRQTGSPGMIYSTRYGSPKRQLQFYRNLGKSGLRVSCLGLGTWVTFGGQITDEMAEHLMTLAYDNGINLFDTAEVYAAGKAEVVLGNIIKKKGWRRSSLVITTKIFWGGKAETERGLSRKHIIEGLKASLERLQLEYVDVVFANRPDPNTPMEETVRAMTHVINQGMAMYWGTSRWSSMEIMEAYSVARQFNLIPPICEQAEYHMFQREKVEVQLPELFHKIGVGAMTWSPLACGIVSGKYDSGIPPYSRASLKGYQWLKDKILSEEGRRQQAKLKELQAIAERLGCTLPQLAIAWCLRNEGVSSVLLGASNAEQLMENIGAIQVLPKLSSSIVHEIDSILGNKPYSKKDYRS

[5] = molecular target: Voltage-gated potassium channel subunit beta-2 (Rattus norvegicus) (UniProt P62483); test: enhancers of rat Kvbeta2 NADPH turnover – biochemical, NADPH fluorescence, primary screen (AID 623;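 active means NADPH fluorescence slope more negative than the mean of all samples by about 3 SD, 99.7% confidence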;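 further: fluorescence intensity change per second fitted from 20 to 320 s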); details: Recombinant KvBeta, NADPH fluorescence decrease slope, 10 min; at 10 µM; stronger effect = lower value
[6] = molecular target: Alpha-2C adrenergic receptor (Homo sapiens) (UniProt P18825); test: compounds altering alpha2C-coupled GIRK flux – cell-based, HEK293 alpha2C/GIRK1/2, thallium flux, primary screen (AID 624;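 active means fluorescence slope after compound addition differing from the mean of all screened samples at 99.7% confidence, in either direction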;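 further: slope of fluorescence ratio to pre-addition baseline per second over 15 to 24 s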); details: thallium flux BTC fluorescence, at 10 µM, actives lie on both sides
Sequence of Alpha-2C adrenergic receptor (Homo sapiens) (P18825 whole entry, looked up): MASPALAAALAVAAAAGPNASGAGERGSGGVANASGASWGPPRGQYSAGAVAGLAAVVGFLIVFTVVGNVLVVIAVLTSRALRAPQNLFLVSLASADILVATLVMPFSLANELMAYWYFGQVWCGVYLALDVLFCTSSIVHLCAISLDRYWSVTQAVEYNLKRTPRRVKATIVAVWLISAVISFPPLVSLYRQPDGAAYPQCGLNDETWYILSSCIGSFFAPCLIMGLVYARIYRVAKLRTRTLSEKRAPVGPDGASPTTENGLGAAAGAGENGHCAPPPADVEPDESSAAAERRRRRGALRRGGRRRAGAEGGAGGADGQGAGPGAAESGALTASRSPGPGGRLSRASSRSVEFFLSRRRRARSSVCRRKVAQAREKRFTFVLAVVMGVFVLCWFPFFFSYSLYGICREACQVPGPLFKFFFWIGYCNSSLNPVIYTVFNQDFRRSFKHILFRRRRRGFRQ

[7] = blockers of RIG-like receptor reporter activation – cell-based, Sendai virus stimulus, luciferase, 10K MLSCN set, TLR/RLR signaling modifier project, primary screen (AID 602276;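 active means inhibition at or above 50% at 10 µM; inactive means inhibition below 50%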;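 further: firefly luciferase from ISG56 promoter only with Renilla not read in this screen; 0% = Sendai virus plus DMSO and 100% = medium plus DMSO without virus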); details: HEK293 RL24 IRF3 luciferase reporter, at 10 µM, stronger effect = higher value
[8] = TLR3 IRF3 reporter activation blockers – cell-based, poly I:C stimulus, luciferase, 10K MLSCN set, primary screen (AID 602277); details: HEK293-TLR3 RL24 IRF3 luciferase reporter, at 10 µM, stronger effect = higher value

Row | SMILES | cell count [1] | inhibition [1] | inhibition of aggregation [2] | nuclei count [2] [%] | inhibition [3] | nuclei count [3] [%] | fluorescence slope [4] | NADPH fluorescence slope [5] | slope [6] | inhibition [7] | inhibition [8]
1 | CCOc1ccc(C(=O)N2CCN(c3ccccc3)CC2)cc1OCC | 196 | -16.9% (inactive) | 20.3% (inactive) | 97.1 | -17.5% (inactive) | 100 | -0.561 (inactive) | 9.3e-05 (inactive) | 0.00618 (inactive) | 16% (inactive) | 9.44% (inactive)
2 | c1ccc(CNc2ncnc3ccccc23)cc1 | 537 | -12.4% (inactive) | -8.7% (inactive) | 70.8 | -32.1% (inactive) | 107 | -0.408 (inactive) | -4.8e-05 (inactive) | 0.00588 (inactive) | -14.3% (inactive) | -78% (inactive)
3 | COc1ccc2c(c1)C(=O)N(c1ccccc1OC)C(=O)C2 | 320 | -3.9% (inactive) | -3.2% (inactive) | 80.8 | -22% (inactive) | 110 | -0.401 (inactive) | -3.7e-05 (inactive) | 0.0052 (inactive) | 14.7% (inactive) | 10.2% (inactive)
4 | COc1ccc(C)cc1S(=O)(=O)Nc1cccnc1 | 283 | 0.4% (inactive) | 13.9% (inactive) | 78.8 | -61.4% (inactive) | 90 | -0.475 (inactive) | -3.8e-05 (inactive) | 0.00515 (inactive) | 25.8% (inactive) | 25.5% (inactive)
5 | COCC(=O)N(Cc1cc2cc(OC)ccc2[nH]c1=O)c1ccccc1 | 412 | 4.3% (inactive) | 1.5% (inactive) | 106 | -47.1% (inactive) | 113 | -0.453 (inactive) | -5.4e-05 (inactive) | 0.00281 (inactive) | 5.46% (inactive) | 19% (inactive)
6 | CCN(CC)c1ccc(NC(=O)CN2CCN(CC(=O)Nc3ccccc3F)CC2)cc1 | 348 | 3.1% (inactive) | 5.8% (inactive) | 104 | -45.9% (inactive) | 113 | -0.413 (inactive) | -3.8e-05 (inactive) | 0.00308 (inactive) | 12.9% (inactive) | 19.4% (inactive)
7 | O=C1c2ccccc2C(=O)N1CC(O)Cn1nnc2ccccc21 (centres undefined) | 480 | -22.3% (inactive) | -0.2% (inactive) | 116 | -47.9% (inactive) | 99.5 | -0.521 (inactive) | -4.1e-05 (inactive) | 0.00496 (inactive) | 3.12% (inactive) | 4.4% (inactive)
8 | CC(C)CCn1c(NCCc2ccccc2)nc2c1c(=O)n(C)c(=O)n2C | 753 | -8% (inactive) | 1.3% (inactive) | 120 | -17.6% (inactive) | 108 | -0.409 (inactive) | -7.3e-05 (inactive) | 0.00481 (inactive) | 9.59% (inactive) | 32.1% (inactive)
9 | COc1ccc(OCC(=O)Nc2cccc3ncccc23)cc1 | 629 | -16.2% (inactive) | 31.6% (inactive) | 84.8 | 23.2% (inactive) | 95.6 | -0.622 (inactive) | -5.4e-05 (inactive) | 0.00436 (inactive) | 1.02% (inactive) | -8.12% (inactive)
10 | COc1ccc(-c2nc(CSCC(=O)N3CCc4ccccc4C3)c(C)o2)cc1OC | 643 | 6.9% (inactive) | -5.2% (inactive) | 101 | 5.9% (inactive) | 116 | -0.603 (inactive) | -1.8e-06 (inactive) | 0.00589 (inactive) | 8.21% (inactive) | 12.7% (inactive)
11 | Cc1cc(C)c(C(=O)CSc2nnc(-c3ccccc3Br)o2)cc1C | 433 | 2.9% (inactive) | -0.1% (inactive) | 97.3 | -64.9% (inactive) | 124 | -0.397 (inactive) | -2.6e-05 (inactive) | 0.00604 (inactive) | 9.09% (inactive) | 3.14% (inactive)
12 | CC1CCc2c(sc(N)c2C(N)=O)C1 (centres undefined) | 722 | -4.4% (inactive) | 6.1% (inactive) | 88.3 | 16.5% (inactive) | 98.4 | -0.371 (inactive) | -1.7e-06 (inactive) | 0.00501 (inactive) | 5.07% (inactive) | 6.01% (inactive)
13 | C=CCn1c2ccccc2c2nnc(SCC(=O)NC(C(=O)OC)C(C)C)nc21 (centres undefined) | 787 | -1.4% (inactive) | 10.3% (inactive) | 104 | -83.9% (inactive) | 103 | -0.424 (inactive) | -0.000127 (inactive) | 0.00508 (inactive) | 14.6% (inactive) | 27.7% (inactive)
14 | COc1ccc(-c2nnc(SCC(=O)Nc3sc4c(c3C#N)CCC4)n2CC2CCCO2)cc1 (centres undefined) | 846 | 4.6% (inactive) | 13.5% (inactive) | 103 | -171% (inactive) | 131 | -0.591 (inactive) | -5.3e-05 (inactive) | 0.00872 (inactive) | 7.87% (inactive) | 15.5% (inactive)
